This is a sample that favours compounds with a hit; in the whole collection about 5.9% have one here.
RORgamma inh: qHTS for inhibitors of ROR gamma transcriptional activity; Potency, µM (titrated, usually from 53.6 µM), without a hit: at the top dose activity change, negative = inhibition, usual class: inhibitors; Nuclear receptor ROR-gamma (Mus musculus), P51450; Drosophila S2 Gal4-RORgamma UAS-luciferase reporter, 20 h; 310,000 compounds, 5.4% hits; also: % is scaled to controls: 0 for no effect and ±100 for the full control effect; nearly all actives have a fitted effect of over 60% in size
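Stably transfected Drosophila Schneider cells are the test system, with ROR gamma fused to Gal4 and luciferase under UAS control; luminescence is read after 20 hr of 700 uM copper sulfate induction at ambient temperature.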
GLP1R cytotox: qHTS of GLP-1 Receptor Inverse Agonists: Cytotox Screen; HEK293 cAMP-luciferase reporter cells, luminescence, 24 h; Potency, µM (titrated, usually from 38.3 µM), without a hit: top-dose activity change, negative = inhibition, most hits filed as inhibitors; 410,000 compounds, 0.13% hits; AID 624418, 2012;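 also: loss of luciferase light is scored as toxicity; % is scaled to controls: 0 for no effect and ±100 for the full control effect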
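Cells in DMEM/10% Nu serum/1% pen-strep, 1536-well format. Pre-incubated 12 h, dosed with 23 nL compound, incubated a further 24 h. Luciferase detection, 12 min at room temp, luminescence.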
Gal4-VP16 FLuc: VP16 counterscreen qHTS for inhibitors of ROR gamma transcriptional activity. Drosophila S2 Gal4-VP16 UAS-luciferase, luminescence, 20 h. 310,000 compounds, 3.5% hits. Potency, µM (doses to about 53.6 µM), for the others: at the top dose activity, negative = inhibition, actives largely listed as inhibitors;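 also: Gal4-VP16 expression switched on by copper sulfate through the metallothionein promoter; % is scaled to controls: 0 for no effect and ±100 for the full control effect; nearly all actives have a fitted effect of over 50% in size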
GLP-1R agonist: qHTS of GLP-1 Receptor Agonists | Glucagon-like peptide 1 receptor (Homo sapiens), P43220 | HEK293 GLP-1R CRE-luciferase, luminescence, 4-6 h; cells express a hypersensitive GLP-1R form | Potency, µM (titrated, usually from 45.6 µM), inactives show at the highest dose activation, actives largely listed as activators | 380,000 compounds, 0.007% hits | AID 624172, 2012; also: % of control where 0% means no effect
Target sequence (P43220 whole entry, looked up): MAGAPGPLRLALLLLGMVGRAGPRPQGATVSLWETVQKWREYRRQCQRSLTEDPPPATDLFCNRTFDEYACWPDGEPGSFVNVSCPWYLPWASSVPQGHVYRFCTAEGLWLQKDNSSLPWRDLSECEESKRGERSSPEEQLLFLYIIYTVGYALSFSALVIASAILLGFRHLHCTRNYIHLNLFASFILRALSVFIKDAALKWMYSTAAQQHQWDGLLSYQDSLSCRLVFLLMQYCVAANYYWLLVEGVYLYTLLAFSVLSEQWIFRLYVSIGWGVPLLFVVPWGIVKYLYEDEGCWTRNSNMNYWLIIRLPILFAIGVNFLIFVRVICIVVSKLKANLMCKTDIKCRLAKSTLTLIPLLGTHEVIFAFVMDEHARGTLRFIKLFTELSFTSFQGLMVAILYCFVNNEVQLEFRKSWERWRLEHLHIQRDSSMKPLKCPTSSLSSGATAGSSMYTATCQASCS
GLP-1R inv ag: qHTS of GLP-1 Receptor Inverse Agonists (Inhibition Mode). HEK293 GLP-1R CRE-luciferase, luminescence, 24 h; GLP-1R form is constitutively active. Glucagon-like peptide 1 receptor (Homo sapiens), P43220. Potency, µM (top dose mostly 38.3 µM), for inactives: top-dose activity change, negative = inhibition, actives largely listed as inhibitors. 410,000 compounds, 1.6% hits. AID 624417, 2012; also: % is scaled to controls: 0 for no effect and ±100 for the full control effect; nearly all actives have a fitted effect of over 55% in size
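HEK293 cells stably co-expressing a cAMP-responsive luciferase reporter and constitutively active GLP-1R were seeded, incubated 12 h, then exposed to compounds for 24 h at 37 C. Luminescence was read 12 min after detection reagent; inverse agonists lower signal.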
* marks the source's active call; other numbers are inactive results; ? = inconclusive; . = no result shown; [ ] = remark or other dose. Calls follow the shape of the dose curve; as a rule, active = well fitted curve in the direction sought with a large enough effect; inconclusive = small, poorly fitted or top-dose-only effect, or another doubt; inactive = no such curve, though single readings can be large; an effect the other way counts as inactive or inconclusive. Potency is read from the fitted curve at half-maximal effect.

SMILES | RORgamma inh | GLP1R cytotox | Gal4-VP16 FLuc | GLP-1R agonist | GLP-1R inv ag
COc1cc(NCCCCC(C)N)c2nccc(C)c2c1 (stereo not drawn) | . | 1.2% | . | -7.5% | ?
S=c1[nH]nc(COc2ccc(Cl)cc2)n1Cc1ccco1 | 3.16µM* | -0.3% | ? | 12.3% | ?
CC1CCCN(C(=O)c2cc3ccc4cccnc4c3[nH]2)C1 (stereo not drawn) | . | -1.9% | . | . | 6.31µM*
CCn1c(=O)c(C(=O)NCCc2ccc(Cl)cc2)c(O)c2ccccc21 | ? | 11.8% | -18.6% | -5.1% | 12.0%
Fc1ccc(/C=N/n2c(-c3cccs3)n[nH]c2=S)cc1 | 2µM* | 0.0% | 3.98µM* | -1.0% | 0.0%
COc1nc(N/N=C/c2ccc(C)cc2)nc(N2CCCCC2)n1 | -38.3% | 1.8% | 2.8% | -2.7% | 1.5%
CCCCCNC(=O)C1CCC(Cn2c(=S)[nH]c3ccccc3c2=O)CC1 (stereo not drawn) | 1.7% | -1.2% | -3.4% | -1.2% | 4.1%
O=C(CCc1cn(Cc2ccccc2Cl)c2ccccc12)NC1CCCCC1 | . | -18.8% | . | . | 10µM*
Cc1ccccc1C1CC(=O)Oc2cc(C)c(Cl)c(C)c21 (stereo not drawn) | 2.6% | . | -5.1% | . | .
Cc1ccccc1CN1C(=O)c2ccccc2Sc2ccc(C(=O)NC3CCCC3)cc21 | . | -9.8% | . | . | 5.4%
FC(F)(F)c1ccccc1NC(=S)NC1CCN(Cc2ccccc2)CC1 | -14.6% | -7.0% | 0.7% | 7.1% | -21.6%
Cc1cccc(NC(=S)NCCc2ccccc2)c1C | 3.55µM* | ? | 5.01µM* | -2.3% | ?
COc1ccc(-c2cc(C(F)(F)F)nc(SCC(=O)N3CCCCC3)n2)cc1OC | . | 2.0% | . | 0.4% | 25.5%
COc1cccc(CNC(=O)COC(=O)C23CC4CC(CC(Cl)(C4)C2)C3)c1 | . | -13.2% | . | 12.5% | -13.7%
COc1c[nH]n(C2CCCCC2)c(=O)c1=O | 20µM* | 9.1% | ? | 3.0% | -2.1%
CCc1cccc(NS(=O)(=O)c2cc(-c3cnc(C)o3)ccc2OC)c1 | . | -17.0% | . | . | -13.4%
CN(Cc1ccc(C(C)(C)C)cc1)c1cccc2ccccc12 | . | . | . | -0.8% | .
CS(=O)(=O)N1CCC[C@@]2(CCN(C(=O)Nc3cccc(C#N)c3)C2)C1 | -5.2% | . | 10.5% | . | .
O=C(NCC(c1ccco1)N1CCCCC1)c1ccc(COc2ccc(Cl)cc2)cc1 (stereo not drawn) | . | -26.7% | . | 12.3% | 2.82µM*
CC(C)N(Cc1cn(C)nc1-c1cccc(Cl)c1)Cc1nccn1C | 7.94µM* | 0.7% | ? | 0.2% | ?
O=[N+]([O-])c1ccc(CSc2ccc(S(=O)(=O)N3CCCCCC3)cn2)cc1 | . | 32.5% | . | 20.8% | 11.2µM*
Cc1ccc(Cl)cc1N1CCN(CC(=O)NC2CCCc3ccccc32)CC1 (stereo not drawn) | 19.7% | -22.1% | -11.0% | 0.7% | ?
COc1ccc(NC(=O)CNC(=O)C23CC4CC(CC(C4)C2)C3)c(OC)c1 | . | 11.6% | . | 12.0% | -25.4%
CSCC[C@H](NC(=O)OC(C)(C)C)c1nnc(SCC=C(C)C)o1 | 11.2µM* | -18.1% | -20.4% | -0.8% | ?
CC1=C(C)CS(=O)N(S(=O)(=O)c2ccccc2)C1 (stereo not drawn) | 8.91µM* | ? | 11.2µM* | -8.6% | 0.0%
SMILES | RORgamma inh | GLP1R cytotox | Gal4-VP16 FLuc | GLP-1R agonist | GLP-1R inv ag
CC(C)(C)C1C/C(=C/c2ccccn2)C(=O)/C(=C/c2ccccn2)C1 (stereo not drawn) | 5.62µM* | ? | ? | 0.6% | ?
Nc1ccccc1NC(=O)c1ccc(CNC(=O)OCc2cccnc2)cc1 | -34.8% | . | 4.4% | . | .
CN(C)c1ccc(CNC(=O)C2CCN(Cc3cc4ccccc4n3Cc3ccccc3)CC2)cc1 | . | 1.9% | . | . | ?
O=C(CN1CCCC1)N1c2ccccc2Sc2ccccc21 | 22.5% | -2.9% | -9.9% | -4.0% | -2.8%
COc1cc(NC2c3ccccc3C(=O)N2Cc2ccccc2Cl)cc(OC)c1 (stereo not drawn) | 6.9% | -19.4% | 4.0% | 0.1% | 10µM*
CC1(C)CC2CC(C)(CN2S(=O)(=O)c2ccc(C(=O)Nc3ccc(Cl)c(S(=O)(=O)N4CCOCC4)c3)cc2)C1 (stereo not drawn) | ? | -11.8% | 12.6µM* | -16.6% | 3.55µM*
c1ccc(CNCCCNCCCCNCCCNCc2ccccc2)cc1 | . | ? | . | -5.4% | 2.82µM*
Cc1cc2nc3c(=O)[nH]c(=O)nc-3n(CC(O)C(O)C(O)COP(=O)(O)O)c2cc1C (stereo not drawn) | 1.0% | . | 4.5% | -1.1% | .
Cc1ccc(-n2c(-c3ccccc3)n[nH]c2=S)cc1 | 3.16µM* | ? | 5.62µM* | -6.2% | 6.1%
O=C1[C@H]2[C@@H](C(=O)N1c1cccc3ccccc13)C1(C(=O)c3ccccc3C1=O)N1CCC[C@@H]21 | -80.2% | 10.8% | 20µM* | 6.5% | 5.2%
O=c1ncccn1[C@@H]1O[C@H](CO)[C@@H](O)[C@H]1O | -5.9% | . | -3.0% | . | .
CC(NC(=S)Nc1ccc(Cl)cc1Cl)C(c1cccs1)N1CCCC1 (stereo not drawn) | 11.2µM* | ? | ? | -13.3% | -2.7%
O=C1N/C(=N\N=C\c2cccs2)SC1Cc1cccc(Cl)c1Cl (stereo not drawn) | 0.316µM* | -24.2% | 0.224µM* | -6.5% | -28.4%
CC(=O)N1CCOc2cc(S(=O)(=O)NCc3ccc(C)cc3)c(Cl)cc21 | . | 4.0% | . | -1.7% | -14.1%
S=C(NCc1cccnc1)Nc1ccc(Oc2ccccc2)cc1 | ? | -0.4% | ? | 1.3% | ?
CCOc1cccc(/C=N/NS(=O)(=O)c2ccc(C)c([N+](=O)[O-])c2)c1O | ? | 4.4% | 3.16µM* | 3.3% | 0.8%
Cc1ccc(S(=O)(=O)N2CCN(C(=O)C3COc4ccccc4O3)CC2)cc1C (stereo not drawn) | 60.5% | 1.6% | 0.7% | 4.8% | ?
CCn1c(C(=O)NCc2ccccc2Br)cc2oc3ccccc3c21 | . | -0.7% | . | . | ?
CCOc1cccc(CC(=O)N2CCc3c([nH]c4ccccc34)C2c2ccc(Cl)cc2)c1OCC (stereo not drawn) | . | -14.5% | . | . | 10µM*
CCS(=O)(=O)N1Cc2ccccc2CC1C(=O)Nc1nc2ccccc2s1 (stereo not drawn) | 3.55µM* | ? | 4.47µM* | -8.7% | ?
COc1ccc(C(=O)N2CCC3(CCCN(Cc4ccccc4OC)C3)CC2)cc1 | -11.9% | . | -6.4% | . | .
CC(Nc1nc(-c2ccc3c(c2)NC(=O)CO3)cs1)c1ccccc1 (stereo not drawn) | ? | -24.1% | 22.4% | 22.0% | ?
COC(=O)N[C@@H](/C=C/c1ccccc1)C[N+](=O)[O-] | -2.7% | . | -1.7% | . | .
COC(=O)c1ccc(NC(=S)Nc2ccc(O)cc2)cc1 | -12.8% | 3.6% | 2.7% | -3.8% | -14.0%
Cc1ccc(NC(=S)Nc2ccc(Br)cc2)cc1 | 7.94µM* | 6.1% | ? | -13.8% | -2.7%
N#Cc1ccc(C(=O)NCC(c2ccco2)N2CCCCC2)cc1 (stereo not drawn) | -0.5% | 3.0% | 17.7% | -7.0% | -0.6%
COc1ccc(NS(=O)(=O)c2ccc(N3C(=O)CCC3=O)cc2)cc1 | 42.7% | 1.2% | 2.2% | -1.4% | -6.3%
C=CCOc1ccccc1CNc1ccc2c(c1)OCCO2 | 4.47µM* | -12.5% | ? | 0.7% | -50.7%

From PubChem
